The panel holds about 83,000 compounds, 20% with a hit somewhere; the sample as a whole holds those more often.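 Cell lines were cultured in 96-well plates, exposed to a single compound concentration, and assessed for percent growth 48 hours later.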 Active and inactive are the calls of the source.

The experiment deals with OVCAR-4 ovarian. Briefly: NCI-60 one-dose screen, 48 h (100 = growth as untreated, 0 = no growth, -100 = all killed). The following applies: 10 µM unless noted. Here is the method: Growth inhibition of the OVCAR-4 human tumor cell line is measured as a screen for anti-cancer activity. Cells are grown in 96 well plates and exposed to the test compound for 48 hours. Compounds are tested at a single concentration, which is 10^-5 M for most compounds. The reported endpoint is percent growth (GI% or GIPRCNT), where numbers from 0 - 100% represent growth inhibition, and numbers from -100% - 0 represent cell death. For example, a value of 40 represents 60% growth inhibition. A value of 0 means no net growth occurred over the course of the experiment. A value of -40 indicates 40% of cells at the beginning of the experiment died by the end of the experiment. A value of -100 means all cells are dead at the end of the experiment.
NCI-60 Human Tumor Cell Lines Screen was performed using the standard one-dose NCI protocol, which is described in more detail at https://dtp.cancer.gov/discovery_development/nci-60/default.htm.
Compounds with GIPRCNT values below 10 were considered active. Activity score was based on GIPRCNT using the following formula: […]
Score is 0 for GIPRCNT values of 100 or above, 50 for GIPRCNT values of 0, and 100 for GIPRCNT values of -100.
Take `COc1ccc(/C=C2\COc3ccc(-c4ccccc4)cc3C2=O)cc1O`: the growth is 80.5% (inactive).

`CN(Cc1ccccc1)c1nc(Cl)c(C2CC(c3ccc(Cl)cc3)=Cc3[nH][nH]c(=O)c32)s1` (stereo not given): the growth is 116% (inactive).

For `CN1CCN(c2c(F)cc(NC3=C(Cl)C(=O)c4ncccc4C3=O)cc2F)CC1`, the growth was -87.8% (active).

Regarding `[2H]C1([2H])NC([2H])([2H])C([2H])([2H])N(c2ccc(Nc3ncc4cc(C(=O)N(C)C)n(C5CCCC5)c4n3)nc2)C1([2H])[2H]`, the growth was 92.7% (inactive).

With `Cc1c([N+](=O)[O-])cc(C(C)(C)C)cc1[N+](=O)[O-]`, the growth was 115% (inactive).

In the case of `O=C(Nc1ccc2ncnc(Nc3ccc(Oc4cccc(F)c4)c(Cl)c3)c2c1)c1ccc(CNCCO)cc1`, the growth is 7.6% (active).

As to `OC(c1ccccc1)c1ccccn1` (stereo not given), the growth is 116% (inactive).

In the case of `CC1(C)CCCN1CCCN1c2ccccc2Sc2ccc(Cl)cc21`, the growth is 53.2% (inactive).

Regarding `BrC(Br)(Br)c1cnc2ccccc2n1`, the growth is 44.1% (inactive).

`Clc1cc(Cl)cc(N2N=C(c3cccc(Nc4ccncc4)c3)CC2c2ccc(Br)cc2)c1` (stereo not given): the growth is 2.37% (active).

For `CC[C@H](C)[C@@H]1NC(=O)[C@H](Cc2ccc(O)cc2)N(C)C(=O)[C@H](Cc2ccccc2)NC(=O)CN(C)C(=O)[C@@H]2CCCN2C(=O)[C@@H](Cc2ccccc2)N(C)C(=O)[C@H](CC(C)C)NC1=O`, the growth was -4.8% (active).

Regarding `N#CSCC1CC(O)(c2ccccc2)C(c2ccccc2)C(c2ccc(F)cc2)O1` (stereo not given), the growth is 15.8% (inactive).

Consider `CC(=O)c1c[nH]c2ccc(-c3ccnc(Nc4ccc(NC(=O)C5CCCC5)c(CN5CCOCC5)c4)n3)cc12`, for which the growth is -14% (active).

In the case of `CC(=O)c1c(C)[nH]c(-c2nc3ccc(N4CCN(C)CC4)cc3[nH]2)c1-c1ccccc1`, the growth is 33.4% (inactive).

`CC(C)[N+](C)(CCOC(COc1ccccc1)COc1ccccc1)C(C)C`: the growth is 78.6% (inactive).

Turning to `CCCCCCCCCCCCC1CCC/C=C\CCC(=O)O1` (stereo not given), the growth was 109% (inactive).

With `O=C(Cc1ccc(/C=C/C(=O)c2ncc[nH]2)cc1)Nc1ccc(C(F)(F)F)cc1`, the growth is 51.1% (inactive).

In the case of `CCCCCCNC(=O)Oc1ccc(/C(=C(/CC)Cc2ccccc2)c2ccc(OCCN(CC)CC)cc2)cc1`, the growth is 66.4% (inactive).

Turning to `CN1CCN(CC#CCNC(=O)[C@]23CCC(C)(C)C[C@H]2C2=CC[C@@H]4[C@@]5(C)Cc6c([nH]c7ccccc67)C(C)(C)[C@@H]5CC[C@@]4(C)[C@]2(C)CC3)CC1`, the growth is 77.8% (inactive).

As to `COc1ccc(/C=N/C2=C(C#N)C(c3ccccc3[N+](=O)[O-])c3ccc4ccccc4c3O2)cc1` (stereo not given), the growth is 91.5% (inactive).

As to `CC(C)Cc1ccc(C(C)C(=O)NCc2c[nH]c3ccc(Cl)cc23)cc1` (stereo not given), the growth is 88% (inactive).

Consider `CCNC(=O)c1[nH]cc(-c2ccc(OC)cc2)c1-c1cc(OC)cc(OC)c1`, for which the growth was 81.4% (inactive).

As to `C[C@H]1[C@H](C)CC[C@]2(CO)CC[C@]3(C)C(=CC[C@@H]4[C@@]5(C)CCCNC(C)(C)[C@@H]5CC[C@]43C)[C@H]12`, the growth was 18.5% (inactive).

`C#CCNC(=O)[C@H](Cc1ccccc1)NC(=O)[C@]12CC[C@@H](C(=C)C)[C@@H]1[C@H]1CC[C@@H]3[C@@]4(C)Cc5c([nH]c6ccccc56)C(C)(C)[C@@H]4CC[C@@]3(C)[C@]1(C)CC2`: the growth is 108% (inactive).

As for `COc1cc(C2CC(c3cccc(Nc4ccncc4)c3)=NN2C(C)=O)cc(OC)c1OC` (stereo not given), the growth was 83.8% (inactive).

Consider `Cc1ccc(S(=O)(=O)Nc2ccc(Cl)cc2)cc1`, for which the growth is 89.7% (inactive).

For `COc1cc(OC)c(/C=C/C(=O)c2ccc(Nc3ncnc4ccccc34)cc2)c(OC)c1`, the growth was 6.46% (active).

On to `O=C(Nc1cccc(Cl)c1)c1cc(Cl)ccc1O`, for which the growth is 27.4% (inactive).

With `C=C1C(=O)O[C@H]2[C@H]1CC/C(COC(=O)CCCCCC(=O)OC/C1=C/CC[C@@]3(C)O[C@H]3[C@H]3OC(=O)C(=C)[C@@H]3CC1)=C\CC[C@@]1(C)O[C@@H]21`, the growth was 37.2% (inactive).

In the case of `O=C(CSc1nc2sc3c(c2c(=O)n1Cc1ccccc1)CCCC3)N1CCN(c2ccccc2)CC1`, the growth was 96.1% (inactive).

For the molecule `O=C(NCCc1ccccn1)OCc1nc2nc(Cl)nc(N3CCOCC3)c2[nH]1`, the growth was 28.6% (inactive).

As to `COc1ccc(C(=O)c2cc3c(N)c(C(=O)Nc4ccc(Cl)cc4)sc3nc2C)cc1`, the growth is 21.5% (inactive).

As for `CC(=O)c1c(-c2ccc(OC(F)(F)F)cc2)nc2ccccn12`, the growth is 100% (inactive).

Regarding `FC(F)(F)Oc1cccc(-c2cc(NCCCCCCNc3cc(-c4cccc(OC(F)(F)F)c4)nc4ccc(N5CCCC5)cc34)c3cc(N4CCCC4)ccc3n2)c1`, the growth was -72.7% (active).

Turning to `O=S(=O)(NCCNc1nccc(-c2c(-c3cccc(F)c3)nc3occn23)n1)c1cccc2ccccc12`, the growth is 47.8% (inactive).

`COc1ccc(Cn2nc(-c3cc(OC)c(OC)c(OC)c3)c3c2CCc2cnoc2-3)cc1OC`: the growth was 70.7% (inactive).

Take `CN(C)Cc1c(-c2ccccc2)[nH]c2ccccc12`: the growth is 117% (inactive).

On to `COc1cc(CCNc2nc3cc(N)cc(N)c3nc2-c2ccccc2)cc(OC)c1`, for which the growth was -94.9% (active).

With `O=C(Nc1nc(-c2ccc(Br)cc2)cs1)c1cc(-c2ccc(Br)cc2)nc2ccc(Cl)cc12`, the growth is 82.5% (inactive).

Turning to `O=S(=O)(NCCNc1nccc(-c2c(-c3ccc(F)c(O)c3)nc3sccn23)n1)c1ccccc1`, the growth is 92.8% (inactive).

These data come from PubChem BioAssay (NCI).
